Rows were chosen to be rich in hits. Some 5.7% of all compounds tested hit in one or more screens of this group.
GLP1R inv ag: GLP-1 receptor (human) inverse agonism | P43220 | 410,000 compounds, 1.6% hits | Potency, µM (doses to about 38.3 µM), for inactives: at the top dose activity change, negative = inhibition, usual class: inhibitors | HEK293 GLP-1R CRE-luciferase, luminescence, 24 h; GLP-1R form is constitutively active; further: potency means the concentration at half of the fitted maximal effect; on the % scale 0 is the no-effect control and ±100 the full control effect; nearly all actives have a fitted effect of over 55% in size
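qHTS in 1536-well format: reporter HEK293 cells expressing constitutive GLP-1R activity in DMEM + 10% Nu serum, 24 hr with compounds at 37 deg C, luminescence read after 12 min with detection reagent.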
DRD3 antagonist: D3 dopamine receptor (human) antagonism; P35462; D3R cells, DiscoveRx beta-arrestin luminescence, antagonist mode; active compounds read low; max response, negative = inhibition, %; 360,000 compounds, 2.5% hits; AID 652054; in the data active means max response below about -50%; inconclusive means no clear call, values can overlap the other calls; further: on the % scale 0 is the no-effect control and ±100 the full control effect
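Cells expressing the human receptor were seeded at 1500 cells/well, incubated overnight at 37 degrees C in 5% CO2, then exposed to library compounds with dopamine controls for 90 minutes at 37 degrees C before luminescent detection.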
HEK293 tox: cytotoxicity counter-screen for GLP-1 receptor inverse agonists; HEK293 cAMP-luciferase reporter cells, luminescence, 24 h; Potency, µM (titrated, usually from 38.3 µM), for the others: at the top dose activity change, negative = inhibition, usual class: inhibitors; 410,000 compounds, 0.13% hits;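 further: loss of luciferase light is scored as toxicity; potency means the concentration at half of the fitted maximal effect; on the % scale 0 is the no-effect control and ±100 the full control effect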
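1536-well qHTS counterscreen of the MLSMR; 200 cells/uL, 12 h pre-incubation, 23 nL cpd, 24 h at 37 deg C 5% CO2, luciferase detection reagent, 12 min RT, luminescence. Inhibition = undesired.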
DRD3 agonist: D3 dopamine receptor (human) agonism; max activation, %; D3R DiscoveRx beta-arrestin cells, luminescence, 90 min; 410,000 compounds, 0.58% hits; P35462; in the data active means max activation above about 30%; further: 0% is about no effect
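Agonist mode: compounds and dopamine controls were applied to plated cells for 90 min at 37 degrees C after an overnight attachment at 1500 cells/well. Luminescent read-out followed 30 - 60 minutes at room temperature with DiscoveRx detection reagent.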
GLP-1R agonist: activates the human GLP-1 receptor; P43220; HEK293 GLP-1R CRE-luciferase, luminescence, 4-6 h; cells express a hypersensitive GLP-1R form; Potency, µM (highest dose often 45.6 µM), for the others: top-dose activation, usual class: activators; 380,000 compounds, 0.007% hits; AID 624172; further: potency means the concentration at half of the fitted maximal effect; % of control where 0% means no effect
ClpP mod: qHTS Assay for Activators of ClpP; ATP-dependent Clp protease proteolytic subunit (Bacillus subtilis (strain 168)), P80244; purified B. subtilis ClpP, FRET peptide cleavage, 20 min; Potency, µM (titrated, usually from 57.5 µM), without a hit: at the top dose activity change, negative = active; 340,000 compounds, 1.9% hits; AID 651965, 2013; active means well fitted falling curve with a large enough effect; inconclusive means small, poorly fitted or top-dose-only effect; inactive means no such curve, though single readings can be large or run the other way; further: potency means the concentration at half of the fitted maximal effect; the source files actives as falling curves though it sought activators and does not explain the sign; nearly all actives have a fitted effect of over 65% in size
Target sequence (P80244 whole entry, looked up): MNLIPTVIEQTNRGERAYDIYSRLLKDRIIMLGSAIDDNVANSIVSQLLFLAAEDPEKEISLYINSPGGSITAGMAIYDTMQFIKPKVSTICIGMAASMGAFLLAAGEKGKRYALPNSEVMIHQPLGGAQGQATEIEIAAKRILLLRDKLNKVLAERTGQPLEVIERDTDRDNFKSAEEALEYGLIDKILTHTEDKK
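Purified B. subtilis ClpP, 10 microg/mL final in Tris/HCl pH8 with KCl, BSA, glycerol and Tween-20, cleaved an Abz/nitrotyrosine-quenched decapeptide. Fluorescence (ex 320, em 430) was read at 0 and 20 min at room temperature. Delta was normalized to 5.8 microM ADEP and DMSO/no-enzyme controls.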
An asterisk follows results filed as active; ? = inconclusive; . = no result shown; [ ] = dose if it differs, or a comment. Unless noted, the call rests on the fitted dose curve; in most records, active means well fitted curve in the direction sought with a large enough effect; inconclusive means small, poorly fitted or top-dose-only effect, or another doubt; inactive means no such curve, though single readings can be large; an effect the other way counts as inactive or inconclusive.

SMILES	GLP1R inv ag	DRD3 antagonist	HEK293 tox	DRD3 agonist	GLP-1R agonist	ClpP mod
CC1CCc2c(sc(NC(=O)CCCOc3ccc(C(C)(C)C)cc3)c2C(N)=O)C1 (stereo not drawn)	34%	.	9%	-12	.	1%
CC(C)CCn1c(=O)c2cccnc2n(CC(=O)Nc2ccccc2F)c1=O	-8%	.	-9%	-22	.	6%
COc1ccc(C(O)c2nc(-c3cccc4cccnc34)cs2)cc1 (stereo not drawn)	1%	-5	-2%	-4	27%	?
CN(Cc1nc(-c2ccccc2)no1)C(=O)c1ccc2c(c1)OCO2	-25%	-50*	1%	-7	10%	-3%
O=C(Nc1ccc(Nc2ccccc2)cc1)c1cc([N+](=O)[O-])ccc1Cl	3.2µM*	-51*	-17%	-7	-2%	-1%
COc1ccc(-c2csc(NC(C)=O)n2)cc1OC	56%	9	-17%	1	4%	0%
CCCCN(CC)C(=O)c1cc2c(=O)n3cccc(C)c3nc2n1C	-5%	.	58%	3	.	5%
CCCCc1c(-c2ccccc2OC)ncn1CCc1ccccc1Cl	?	1	?	-1	-1%	-9%
Cc1ccc(-c2nc3ccccc3[nH]2)cc1NC(=O)c1ccc2c(c1)OCO2	?	-16	?	-8	-6%	-6%
c1ccc(C(c2ccccc2)c2noc(CN3CCC(c4ccncc4)CC3)n2)cc1	?	-22	3%	52*	3%	-2%
CCCc1cnc(NCCNCC(O)COc2ccc(Cl)c(Cl)c2)nc1 (stereo not drawn)	5µM*	?	?	-25	3%	.
COc1ccc(-c2cn[nH]c2-c2ccc(OCc3ccccc3)cc2O)cc1	3.5µM*	?	?	-1	2%	.
CC1(C)CC(=O)C=C(c2ccc(COC(=O)C(c3ccccc3)c3ccccc3)cc2)C1=O	?	6	1%	2	-3%	2%
COCc1cc(C)nc(NCCc2ccccc2)c1C#N	?	-6	17%	-1	33%	3.5µM*
CCC(Nc1ccc(-c2nc(-c3cccnc3)no2)cc1[N+](=O)[O-])c1ccccc1 (stereo not drawn)	4%	.	-1%	12	.	0%
COCCCNCCOCCOc1ccc(Cl)cc1C(C)(C)C	3.5µM*	-23	?	-8	-14%	-5%
COc1ccc(NC(=O)N2CCN(C(=O)C(Cc3ccc(F)cc3)NC(C)=O)CC2)cc1 (stereo not drawn)	9%[7.66 µM]	-18	-1%[7.66 µM]	3	1%	32µM*
Cc1cc(C)c2c(=O)cc(C(=O)NCc3ccccc3)oc2c1	3%	-53*	8%	-46	0%	-1%
Cc1cc(N(C)C)c(C)cc1/C=C/c1ccnc2ccccc12	.	.	.	.	.	2%
CCCc1cc(N2CCCC(C(=O)Nc3c(OC)cccc3OC)C2)n2ncnc2n1 (stereo not drawn)	0%	-5	3%	31*	23%	-3%
CC(C)(C)n1nnnc1C(c1ccc(C(F)(F)F)cc1)N(Cc1ccc(F)cc1)Cc1ccco1 (stereo not drawn)	?	30	4%	5	-15%	0%
CSc1nnc2n(C)c3c(c(=O)n12)C1(CCCC1)Cc1ccccc1-3	0%	39	15%	0	-3%	28µM*
CC1(C)OC(=O)C2(Cc3cc([N+](=O)[O-])ccc3N3CCCCC32)C(=O)O1 (stereo not drawn)	.	.	.	.	.	3%
Cc1cccc(NC(=S)NC2CC3CCC(C2)N3Cc2ccco2)c1C (stereo not drawn)	6%	-14	0%	-11	-1%	0%
O=C1CCC(/C=C/c2ccccc2)=NN1Cc1ccccc1Cl	10µM*	-20	11%	5	1%	-1%
CNC(=O)c1nc(C)c(C2(C)CC(c3ccccc3)=NO2)s1 (stereo not drawn)	8%	4	-4%	-13	5%	1%
C=C(c1ccccc1O)n1ccnc1	0%	-8	-2%	8	4%	13µM*
CCOc1ccc(S(=O)(=O)N2CCC(C(=O)N3CCN(c4ccccc4F)CC3)CC2)cc1C	5.6µM*	-15	10%	-4	2%	-1%

High-throughput results deposited in PubChem by National Center for Advancing Translational Sciences (NCATS).
